# Results filed as inconclusive are left out. Some compounds were tested as several samples or in several runs, with calls that do not always agree. Calls of active or inactive are those of the source. The calls were made as follows, unless noted: active = hit-call score of the fitted dose curve at least 0.9, where 1 is the maximum; inconclusive = response in the unintended direction; inactive = score below 0.9.
# Legend:
# [1] = STM_H9_OrnithineISnorm_perc: Stemina devTOX quickPredict H9 human embryonic stem cell (hESC)-based Assay for Ornithine (ORN) Metabolite Biomarker, Normalized (AID 2283712; active = hit-call score of the fitted dose curve at least 0.9, where 1 is the maximum; inactive = score below 0.9;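 also: ornithine released into spent medium during last day measured by mass spectrometry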)
# In short: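 Undifferentiated pluripotent H9 hESCs were exposed to compound for 72h, with media and compound replaced every 24h. Ornithine in final 24-h conditioned media was measured by UPLC-HRMS, normalized to 13C-labeled spike-in standard and to median 0.1% DMSO control.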
# [2] = STM_H9_CystineISnorm_perc: Stemina devTOX quickPredict H9 human embryonic stem cell (hESC)-based Assay for Cystine (CYSS) Metabolite Biomarker, Normalized (AID 2283713; active = hit-call score of the fitted dose curve at least 0.9, where 1 is the maximum; inactive = score below 0.9)
# In short: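 Undifferentiated H9 hESCs were exposed to compound for 72h, with medium and compound replaced every 24h. Final-24h conditioned medium was deproteinized and analyzed by UPLC-HRMS. Cystine EIC area was normalized to spiked C13 standard and 0.1% DMSO median.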
# [3] = STM_H9_OrnCyssISnorm_ratio: Stemina devTOX quickPredict H9 human embryonic stem cell (hESC)-based Assay for Ornithine (ORN):Cystine (CYSS) Ratio (AID 2283714)
# In short: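 Undifferentiated H9 hESCs exposed 72 h, media and compound replaced every 24 h; final 24-h conditioned media deproteinized and analysed by UPLC-HRMS against C13 spike-ins. Value is the internal-standard-normalized ORN/CYSS ratio versus 0.1% DMSO.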
# [4] = Tanguay_ZF_120hpf_ActivityScore_legacy: (Legacy) Oregon State University Tanguay Lab 120 Hour Post-fertilization zebrafish Assay Score for Activity (AID 2283742);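 as to AC50: dechorionated Tropical 5D wild-type zebrafish embryos held singly per well; static exposure from 6 hpf until 120 hpf at 28 °C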
# In short: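 Dechorionated Tropical 5D embryos, one per well from 6 hpf, statically exposed to 120 hpf at 28 °C in 0.64% DMSO. Mortality and malformations scored binary by brightfield microscopy; activity score combines 18 endpoints, fitted positively versus DMSO.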
# [5] = biological target: Luciferin 4-monooxygenase (Photinus pyralis) (UniProt P08659); assay: CCTE_Simmons_QuantiLum_inhib_2: CCTE's Firefly Luciferase Inhibition Assay, Simmons Lab (AID 2283767)
# Luciferin 4-monooxygenase (Photinus pyralis), sequence (P08659 whole entry, looked up): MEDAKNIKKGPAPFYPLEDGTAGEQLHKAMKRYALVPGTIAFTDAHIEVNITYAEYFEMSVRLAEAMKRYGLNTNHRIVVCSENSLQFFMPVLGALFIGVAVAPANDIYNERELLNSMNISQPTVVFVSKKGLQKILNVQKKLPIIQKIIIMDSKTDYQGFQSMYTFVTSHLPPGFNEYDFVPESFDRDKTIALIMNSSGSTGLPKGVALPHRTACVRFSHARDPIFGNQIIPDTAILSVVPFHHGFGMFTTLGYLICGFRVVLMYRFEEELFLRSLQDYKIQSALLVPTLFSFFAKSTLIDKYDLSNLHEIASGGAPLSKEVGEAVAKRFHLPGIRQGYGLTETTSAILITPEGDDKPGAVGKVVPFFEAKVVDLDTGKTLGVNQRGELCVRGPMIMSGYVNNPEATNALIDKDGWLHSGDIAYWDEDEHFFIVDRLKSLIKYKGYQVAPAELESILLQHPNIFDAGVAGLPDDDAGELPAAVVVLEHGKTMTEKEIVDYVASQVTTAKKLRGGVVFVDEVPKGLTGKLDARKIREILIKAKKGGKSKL
# In short: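 Recombinant firefly luciferase (5 ng/well, 200 mM potassium phosphate with 1 mg/ml BSA) was exposed to 8 concentrations from 5 nM to 87.5 uM (final, 0.5% DMSO) for 30 min at 37C in the dark. Loss of luminescence versus DMSO was read after injecting D-luciferin/ATP-analogue reagent.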
# [6] = CEETOX_H295R_MTT_cell_viability: Viability Assessment in the CeeTox HT-H295R MTT Assay (AID 2283718; active = hit-call score of the fitted dose curve at least 0.9, where 1 is the maximum; inactive = score below 0.9)
# In short: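 Human H295R adrenal cells, prestimulated 48 h with 10 uM forskolin, were exposed 48 h to chemicals in 0.1% DMSO. Viability was measured in the same wells by MTT (0.5 mg/ml, 4 h, 37 C), absorbance 570/650 nm, as percent of controls.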
# [7] = test system: chicken Androgen Receptor (AR), gene 422165; assay: ATG_chAR_XSP1: Attagene TRANS-FACTORIAL Multi-Species (XSP1) HepG2 Assay for chicken Androgen Receptor (AR) (AID 2283768)
# In short: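 HepG2 cells transiently transfected with multiplexed GAL4-UAS reporter units expressing chimeric chicken AR-Gal4; 3 nM 6-alpha-fluorotestosterone for partial AR stimulation; 24 h after dosing, reporter mRNA by RT-PCR and capillary electrophoresis, gain-of-signal versus DMSO.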
# [8] = test system: Thyroperoxidase (TPO), gene 445522; assay: CCTE_Simmons_GUA_TPO: CCTE's Guaiacol Assay for Thyroperoxidase (TPO) Inhibition, Simmons Lab (AID 2283750)
# In short: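 Porcine thyroid microsomes (25 ug) in 200mM potassium phosphate, preincubated 30 s at 37C with compound (8 concentrations, 5 nM–87.5 uM) and 35mM guaiacol; 1mM H2O2 starts reaction. Absorbance change at 450nm over first 80 s; loss of signal versus DMSO, three replicates.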
smiles,measurement,setting,value
CCC(C)c1cc([N+](=O)[O-])cc([N+](=O)[O-])c1O (stereo not drawn),outcome,[1],inactive
same,outcome,[2],inactive
same,outcome,[3],inactive
same,AC50,[4],0.346 µM (active)
COc1ccc(O)c(C(C)(C)C)c1,outcome,[4],inactive
same,outcome,[5],inactive
ClC(Cl)=C(c1ccc(Cl)cc1)c1ccc(Cl)cc1,outcome,[4],inactive
Oc1c(Cl)c(Cl)c(Cl)c(Cl)c1Cl,outcome,[6],inactive
same,AC50,[4],1.03 µM (active)
same,outcome,[5],inactive
O=C(O)C(F)(F)C(F)(F)C(F)(F)C(F)(F)C(F)(F)C(F)(F)C(F)(F)C(F)(F)F,outcome,[4],inactive
same,outcome,[5],inactive
Cc1ccc(O)c(C)c1,outcome,[6],inactive
same,outcome,[4],inactive
same,outcome,[5],inactive
O=C(NC(=O)c1c(F)cccc1F)Nc1cc(Cl)c(OC(F)(F)C(F)F)c(Cl)c1,outcome,[6],inactive
same,outcome,[4],inactive
same,outcome,[5],inactive
Clc1ccc(Cl)cc1,outcome,[4],inactive
C[C@]12CCC(=O)C=C1CC[C@@H]1[C@@H]2CC[C@@]2(C)[C@H]1CC[C@]2(C)O,outcome,[6],inactive
same,outcome,[4],inactive
same,AC50,[7],0.000449 µM (active)
Cc1ccccc1[N+](=O)[O-],outcome,[4],inactive
O=S(=O)(O)C(F)(F)C(F)(F)C(F)(F)C(F)(F)F,outcome,[4],inactive
O=C(O)C(F)(F)C(F)(F)C(F)(F)C(F)(F)C(F)(F)F,outcome,[4],inactive
O=C(N[C@H]1CN2CCC1CC2)c1cc2ccoc2cn1,outcome,[4],inactive
Oc1ccc(Cl)cc1Cl,outcome,[6],inactive
same,outcome,[4],inactive
CCOP(=S)(OCC)SCSC(C)(C)C,outcome,[6],inactive
same,outcome,[4],inactive
CN(C)CCO,outcome,[4],inactive
c1ccc(-c2ccccc2)cc1,outcome,[4],inactive
same,outcome,[5],inactive
Cc1cc2c3c(c1)C(c1ccccc1)=N[C@@H](NC(=O)c1ccncc1)C(=O)N3CC2,outcome,[6],inactive
same,outcome,[4],inactive
O=S(=O)(O)C(F)(F)C(F)(F)C(F)(F)C(F)(F)C(F)(F)C(F)(F)F,AC50,[4],36.6 µM (active)
Cc1ccccc1O,outcome,[4],inactive
ClC1=C(Cl)[C@]2(Cl)[C@@H]3[C@@H](Cl)[C@H]4O[C@H]4[C@@H]3C1(Cl)C2(Cl)Cl,outcome,[4],inactive
CC(C)(O)C(=O)Nc1ccc([N+](=O)[O-])c(C(F)(F)F)c1,AC50,[4],20.3 µM (active)
N#Cc1ccc(N(CC(N)=O)CC(F)(F)F)cc1C(F)(F)F,outcome,[6],inactive
same,outcome,[4],inactive
Cc1cccc([N+](=O)[O-])c1,outcome,[4],inactive
C[C@]12CCC(=O)C=C1CC[C@@H]1[C@@H]2CC[C@]2(C)C(=O)CC[C@@H]12,outcome,[6],inactive
same,AC50,[4],67.7 µM (active)
same,outcome,[5],inactive
same,AC50,[7],0.0535 µM (active)
same,outcome,[7],inactive
CCCCCCCCCc1ccc(O)cc1,outcome,[4],inactive
same,outcome,[5],inactive
CCC(C)(c1ccc(O)cc1)c1ccc(O)cc1,AC50,[4],49.3 µM (active)
same,AC50,[8],189 µM (active)
same,outcome,[5],inactive
O=C(NC(=O)c1cc(F)c(F)cc1Cl)Nc1cc(F)ccc1N1CCC(C(=O)O)CC1,outcome,[4],inactive
CC(c1ccc(O)cc1)(c1ccc(O)cc1)c1ccc(O)cc1,outcome,[4],inactive
same,outcome,[5],inactive
CC(C)C(=O)OCC(C)(C)C(OC(=O)C(C)C)C(C)C (stereo not drawn),AC50,[4],27.2 µM (active)
O=C(O)C(F)(F)C(F)(F)C(F)(F)C(F)(F)C(F)(F)C(F)(F)C(F)(F)C(F)(F)C(F)(F)F,outcome,[6],inactive
same,outcome,[4],inactive
same,outcome,[5],inactive
CC(C)(c1ccccc1)c1ccc(O)cc1,AC50,[4],27 µM (active)
same,outcome,[5],inactive
CCOC(=O)C(O)(c1ccc(Cl)cc1)c1ccc(Cl)cc1,outcome,[4],inactive
CCCN(CCC)N=O,outcome,[4],inactive

# From PubChem BioAssay (EPA / NIEHS)
